# Source: PubChem
# HT1080-NT tox – kills 2HG-producing HT-1080-NT fibrosarcoma cells. 360,000 tested, 1.6% active. Potency, µM (highest dose often 46.1 µM), hits mostly cytotoxic. AID 686970. HT-1080-NT fibrosarcoma viability, CellTiter-Glo ATP luminescence, 48 h;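 further: NT is the 2HG producing partner of a matched IDH1 knockdown line; nearly all actives have a fitted effect of over 55% in size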
#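 HT-1080-NT; 750 cells/well; 5% FBS RPMI; 48 h compound, 37 degrees C; CellTiter-Glo luminescence; curve fitting and curve-class assignment.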
# KB-3-1 cytotox – kills parental KB-3-1 adenocarcinoma cells | KB-3-1 viability, CellTiter-Glo ATP luminescence, 72 h | Potency, µM (series often up to 46.1 µM), hits mostly cytotoxic | 400,000 tested, 1.4% active; further: nearly all actives have a fitted effect of over 60% in size
#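 Here the drug-naive KB-3-1 line serves as comparator for MDR sub-line selectivity; cells received compound titrations, 72 h at 37 °C, then CellTiter-Glo readout.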
# KB-V1 cytotox – kills drug-selected multidrug resistant KB-V1 cells; KB-V1 MDR cells viability, CellTiter-Glo, 72 h; Potency, µM (series often up to 46.1 µM), usual class: cytotoxic; 400,000 tested, 3.4% active; AID 1347076; further: nearly all actives have a fitted effect of over 60% in size
#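 KB-V1, DMEM (no phenol red) + 10% FBS; cpd pin-transferred, titration series; 72 h, 37 degrees C; CellTiter-Glo, luminescence. Data normalized, curve-fit.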
# TDP1 cell noCPT – qHTS for Inhibitors of human tyrosyl-DNA phosphodiesterase 1 (TDP1): qHTS in cells in absence of CPT | Potency, µM (highest dose often 46.2 µM), usual class: inhibitors | DT40 Tdp1-/- hTDP1 cells, no CPT, ATP luminescence, 48 h | 420,000 tested, 15% active | AID 686978, 2013; further: nearly all actives have a fitted effect of over 55% in size
#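 Readout: luminescence from CellTiter-Glo after 30 min in the dark at RT. Cells: DT40 Tdp1-/- with stable hTDP1, 400/well. Exposure: compounds alone, ≥48 hr, 37 °C.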
# TDP1 cell CPT – growth inhibition of DT40 Tdp1-/-;hTDP1 cells with camptothecin (screen for TDP1 inhibitors); 420,000 tested, 12% active; chicken DT40 Tdp1-/-;hTDP1 cells + 20 nM CPT, ATP luminescence, 48 h; Potency, µM (titrated, usually from 46.2 µM), most hits filed as inhibitors; further: nearly all actives have a fitted effect of over 55% in size
#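 Chicken DT40 Tdp1-/- cells stably complemented with human TDP1 were seeded at 400 cells/well in medium containing 20 nM camptothecin, exposed to pin-transferred compounds, and grown at 37 °C for at least 48 hr. Viability was read as ATP luminescence.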
# HT1080 IDH1KD tx – toxicity to HT-1080 IDH1 knockdown cells (counter line); 360,000 tested, 2% active; HT-1080 IDH1 knockdown viability, ATP luminescence, 48 h; Potency, µM (series often up to 46.1 µM), usual class: cytotoxic
#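 In this qHTS, HT-1080 cells depleted of IDH1 are exposed for 48 h at 37 °C to compound titrations. Toxicity is scored from CellTiter-Glo luminescence, with DMSO as full viability and medium alone as none.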
# Hits are given with their value; – = inactive; ? = inconclusive; · = not tested or not shown; [ ] = remark or other dose. An excerpt weighted towards active compounds, which were near 19% of everything screened. The call rests on the fitted dose curve; in most records, active means well fitted curve in the direction sought with a large enough effect; inconclusive means small, poorly fitted or top-dose-only effect, or another doubt; inactive means no such curve, though single readings can be large; an effect the other way counts as inactive or inconclusive.
SMILES,HT1080-NT tox,KB-3-1 cytotox,KB-V1 cytotox,TDP1 cell noCPT,TDP1 cell CPT,HT1080 IDH1KD tx
COc1cccc(C(=O)N2C(C(C)C)COc3cc(Br)ccc3S2(=O)=O)c1 (configuration not stated),?,–,–,23.1µM,25.9µM,?
C[C@@H]1CN([C@@H](C)CO)C(=O)CCCn2nncc2CO[C@@H]1CN(C)C(=O)Cc1ccccc1,–,–,–,–,–,–
O=C(NCc1cccs1)Nc1cccc(Cl)c1,–,–,–,–,–,–
CCn1c(SC(C)C(=O)Nc2nccs2)nnc1-c1ccncc1 (configuration not stated),–,–,–,–,–,–
COc1cn(CC(=O)Nc2cccc(C)c2)c(CN2CCCCC2)cc1=O,·,·,·,–,–,·
COc1ccc(S(=O)(=O)N2CCN(c3ccc4nnc(-c5ccccc5)n4n3)CC2)cc1,–,?,?,?,12µM,–
COc1ccc(F)cc1S(=O)(=O)Nc1ccc2c(c1)CCCN2C(=O)c1cccs1,·,–,–,18µM,?,·
O=C(Cc1ccc(Cl)cc1Cl)Nc1ccncc1Cl,–,–,–,1.8µM,5.2µM,–
COc1cc2ccccc2cc1C(=O)O,–,–,–,–,–,–
CCOC(=O)c1ccc(N2C(=O)CC(N(C)CCc3ccc(OC)c(OC)c3)C2=O)cc1 (configuration not stated),–,–,–,?,16µM,–
Cc1ccc(Oc2nc3c(C)cccn3c(=O)c2/C=C(\C#N)C(N)=O)cc1,–,–,–,13µM,?,–
CC(C)Oc1cccc(C(=O)Nc2ccc3oc(-c4cccc(Cl)c4)nc3c2)c1,·,–,–,16.4µM,?,·
COc1ccc(C(C#N)=C2C=CC(=NO)C(C)=C2Cl)cc1,–,–,–,7.3µM,10µM,–
N#C/C(=C(/O)COC(=O)COc1cccc(Br)c1)c1nc2ccccc2[nH]1,–,–,–,–,?,–
Cc1ccc2[nH]cc(CCNS(=O)(=O)c3ccc(F)cc3)c2c1,–,–,–,–,–,–
CC(C)(C)c1ccc(O)c(N=Cc2cc3c(cc2[N+](=O)[O-])OCO3)c1,–,–,–,16µM,?,–
O=C(NCCc1c[nH]c2ccccc12)/C(=C/c1ccco1)NC(=O)c1ccco1,–,–,–,–,–,–
COC(=O)c1sccc1-c1ccc(C(=O)Nc2cccnc2)o1,–,–,5.8µM,?,?,–
C[C@]12c3[nH]c4ccc(Cl)cc4c3CCN1C(=O)[C@@H](CC(=O)NCCC1=CCCCC1)C[C@@H]2C(=O)N1CCCCC1,–,–,–,–,–,–
COc1ccc(N2CCN(C(=O)c3ccc(N(C)S(=O)(=O)c4ccc(OC)cc4)cc3)CC2)cc1,–,?,?,16.4µM,?,–
O=C(NCCc1ccccc1)c1ccc2c(c1)N(Cc1ccc(F)cc1)C(=O)CS2,·,·,·,16µM,?,·
Cc1ccc(-c2[nH]ncc2C(=O)c2cccc(F)c2)c(O)c1,–,–,–,15µM,?,–
O=C(NC(c1ccc2ccccc2n1)c1cccs1)C1CCN(Cc2cccc(C(F)(F)F)c2)CC1 (configuration not stated),?,?,?,10.3µM,7.31µM,16.4µM
Cc1ccc(-n2ncc3c(=O)n(-c4cccc(C)c4)c(=O)[nH]c32)cc1,–,–,–,–,–,–
O=C(Nc1ccc2c(c1)OCO2)c1cc(C2CCCCN2C(=O)c2ccc3c(c2)CCO3)on1 (configuration not stated),–,?,–,26µM,26µM,–
SMILES,HT1080-NT tox,KB-3-1 cytotox,KB-V1 cytotox,TDP1 cell noCPT,TDP1 cell CPT,HT1080 IDH1KD tx
CSCCC(NC(=O)/C(=C/c1ccco1)NC(=O)c1ccc(Br)o1)C(=O)O (configuration not stated),–,–,–,–,–,–
S=C(NC1CCCC1)N1CCN(c2ccc(Cl)cc2)CC1,–,–,?,?,–,–
Cc1ccc(NC(=O)CSc2nc(N)cc(N)n2)cc1S(=O)(=O)N1CCOCC1,–,–,–,–,–,–
O=c1oc2ccccc2c(Nc2cc3ccccc3cc2O)c1[N+](=O)[O-],?,15µM,?,5.8µM,5.8µM,?
Cc1nc2ccccc2c2oc(C(=O)N3CCC(N4CCCCC4)CC3)cc12,–,–,–,?,?,–
CC(C)NC(=O)Nc1ccc2c(c1)C(=O)N([C@@H](C)CO)C[C@@H](C)[C@H](CN(C)Cc1ccccc1)OCCCC[C@H](C)O2,–,–,–,?,–,–
COCc1cc(C)nc2c1C(=O)NC(c1ccc(Br)cc1)N2Cc1ccccc1 (configuration not stated),·,–,–,?,?,·
COc1ccccc1Cc1c(C2CCCCC2)nc2ccc(C)cn12,13µM,–,–,23.1µM,20.6µM,?
COc1ccc(S(=O)(=O)NCc2ccccn2)cc1NC(=O)c1ccccc1C,?,14.6µM,?,4.61µM,4.11µM,?
O=C(NCc1cccs1)c1ccc(Cn2c(SCc3ccccc3)nc3cccnc32)cc1,·,–,–,25.9µM,?,·
Cc1ccccc1Nc1nc(N)nc(COC(=O)c2ccc([N+](=O)[O-])o2)n1,–,–,–,?,?,–
COc1ccccc1N1CCN(c2nc(-c3ccc(C)cc3)nc3ccccc23)CC1,·,–,–,23µM,23µM,·
CC1(Cc2ccc(Cl)s2)C(=O)Nc2c(Cl)ccc(Cl)c21 (configuration not stated),?,–,–,?,?,?
CCc1cccc(-n2nnc(-c3nc(-c4ccccc4Cl)no3)c2N)c1,·,·,·,–,–,·
C=Cn1ccnc1P(=S)(c1ccc2c(c1)c1ccccc1n2CC)c1nccn1C=C,?,?,?,?,29µM,–[9.24 µM]
CCOC(=O)c1c(C)[nH]c(C2=NNC(=Nc3ccccc3)SC2)c1C,?,?,?,9.2µM,13µM,?
CCOC(=O)C1(CCOC)CCN(Cc2ccncc2)CC1,–,–,–,–,–,–
CCN1CCCC1CNC(=O)c1ccc(Sc2ccccc2Cl)c([N+](=O)[O-])c1 (configuration not stated),25.9µM,–,–,?,?,?
CCc1cccc2c(C#N)cn(CCOc3ccccc3OC)c12,–,–,?,?,?,–
COC(F)(F)C(Cl)Cl,·,·,·,–,–,·
Cc1cc(C)n(-c2ccc(C(=O)N3CCN(S(=O)(=O)c4cccc(Br)c4)CC3)cc2)n1,–,?,–,21µM,21µM,–
